Compound activity deposited in PubChem by National Center for Advancing Translational Sciences (NCATS).
BAZ2B block = qHTS Assay for Inhibitors of BAZ2B | Bromodomain adjacent to zinc finger domain protein 2B (Homo sapiens), Q9UIF8 | AlphaScreen BAZ2B-H3K14Ac peptide displacement | Potency, µM (top dose mostly 114 µM), for the others: at the highest dose activity change, negative = inhibition, hits mostly inhibitors | 4.4% of 360,000 active | AID 504333, 2011; note: % is set by controls: 0 for no effect and ±100 for the full control effect; nearly all actives have a fitted effect of over 60% in size
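Protein-peptide AlphaScreen: BAZ2B 50 nM, b-H3K14Ac 50 nM, 1x PBS pH 7.4 + 0.01% Tween-20. Preincubation 30 min RT; cpd 30 min RT (top 110 uM); beads 20 min RT, light-protected.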
PLK1 PBD inh = qHTS for Inhibitors of PLK1-PDB (polo-like kinase 1 - polo-box domain): Primary Screen. Potency, µM, without a hit: max response, negative = inhibition, hits mostly inhibitors. Plk1 PBD binding of FITC phosphopeptide, fluorescence polarization. 2.8% of 360,000 active. Serine/threonine-protein kinase PLK1 (Homo sapiens), P53350; note: series mostly up to about 57 µM; % is set by controls: 0 for no effect and ±100 for the full control effect; nearly all actives have a fitted effect of over 65% in size
Sfp inh = qHTS Assay for Inhibitors of Bacillus subtilis Sfp phosphopantetheinyl transferase (PPTase); 4'-phosphopantetheinyl transferase ffp (Bacillus subtilis), Q9F4F7; Biochemical Sfp PPTase activity, qHTS; Potency, µM, without a hit: largest response in the series, negative = inhibition, most hits filed as inhibitors; 3.5% of 310,000 active;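 note: the enzyme is Sfp with the accession as filed and its product quenches rhodamine fluorescence; 0% = enzyme reaction without inhibitor and -100% = no enzyme wells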
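Fluorescence-quenching assay with 15 nM Sfp, 5 uM rhodamine-CoA and 12.5 uM BHQ-2-labelled ybbR peptide in pH 7.6 Hepes/MgCl2 buffer. Enzyme was pre-incubated with compound for 15 min at room temperature. Rate was taken from the 30-min fluorescence change (525/598 nm).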
JMJD2A Tudor = qHTS Assay for Inhibitors of JMJD2A-Tudor Domain. AlphaScreen JMJD2A-Tudor / H3K4me3 peptide binding. Potency, µM (highest dose often 114 µM), without a hit: at the top dose activity change, negative = inhibition, actives largely listed as inhibitors. 4.4% of 390,000 active; note: % is set by controls: 0 for no effect and ±100 for the full control effect; nearly all actives have a fitted effect of over 50% in size
Target sequence (O75164 whole entry, looked up, the tested form may be a part): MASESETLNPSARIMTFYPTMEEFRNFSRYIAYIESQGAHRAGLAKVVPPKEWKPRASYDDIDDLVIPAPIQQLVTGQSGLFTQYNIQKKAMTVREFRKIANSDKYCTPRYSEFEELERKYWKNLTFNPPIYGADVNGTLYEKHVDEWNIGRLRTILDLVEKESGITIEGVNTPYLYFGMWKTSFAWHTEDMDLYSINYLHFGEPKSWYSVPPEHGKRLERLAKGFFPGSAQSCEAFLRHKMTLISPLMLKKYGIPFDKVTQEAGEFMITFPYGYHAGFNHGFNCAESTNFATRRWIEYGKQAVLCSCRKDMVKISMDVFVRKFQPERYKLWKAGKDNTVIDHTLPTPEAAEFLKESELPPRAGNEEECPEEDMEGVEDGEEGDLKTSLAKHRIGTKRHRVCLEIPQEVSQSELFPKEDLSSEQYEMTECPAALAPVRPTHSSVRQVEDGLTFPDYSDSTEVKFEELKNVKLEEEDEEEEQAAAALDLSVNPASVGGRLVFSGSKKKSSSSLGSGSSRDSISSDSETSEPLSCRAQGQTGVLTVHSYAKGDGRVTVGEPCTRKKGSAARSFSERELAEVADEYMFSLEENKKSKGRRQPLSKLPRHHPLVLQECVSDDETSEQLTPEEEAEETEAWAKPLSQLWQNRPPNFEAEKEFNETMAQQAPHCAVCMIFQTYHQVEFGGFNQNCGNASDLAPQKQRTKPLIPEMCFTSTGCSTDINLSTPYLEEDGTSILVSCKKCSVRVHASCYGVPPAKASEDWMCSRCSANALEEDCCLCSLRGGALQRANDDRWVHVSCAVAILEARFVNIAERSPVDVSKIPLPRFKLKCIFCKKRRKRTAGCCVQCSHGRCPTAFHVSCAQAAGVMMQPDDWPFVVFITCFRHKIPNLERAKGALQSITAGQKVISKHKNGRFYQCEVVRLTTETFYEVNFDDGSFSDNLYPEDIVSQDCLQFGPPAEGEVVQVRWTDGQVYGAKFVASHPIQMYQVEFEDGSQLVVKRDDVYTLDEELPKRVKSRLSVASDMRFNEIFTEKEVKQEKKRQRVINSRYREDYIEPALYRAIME
G9a block = qHTS Assay for Inhibitors of Histone Lysine Methyltransferase G9a; AID 504332, 2011; Histone-lysine N-methyltransferase EHMT2 (Homo sapiens), Q96KQ7; G9a H3K9 monomethylation, AlphaScreen, 2 h; Potency, µM (series often up to 102 µM), for inactives: top-dose activity, negative = inhibition, usual class: inhibitors; 8.8% of 350,000 active; note: % is set by controls: 0 for no effect and ±100 for the full control effect; nearly all actives have a fitted effect of over 75% in size
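Methyltransferase reactions run at room temperature for 2 h (20 nM enzyme, 500 nM biotin-H3K9 peptide, 20 uM SAM) after a 15 min compound preincubation; product detected by AlphaScreen beads and anti-H3K9me1 antibody.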
HP1b binding inh = HTS for Inhibitors of HP1-beta Chromodomain Interactions with Methylated Histone Tails; Chromobox protein homolog 1 (Homo sapiens), P83916; AlphaScreen HP1-beta / biotin-H3K9me3 peptide binding; Potency, µM (doses to about 114 µM), for the others: at the highest dose activity change, negative = inhibition, hits mostly inhibitors; 0.56% of 390,000 active; AID 540317, 2011; note: nearly all actives have a fitted effect of over 70% in size
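HP1-beta protein (50 nM final) preincubated 30 min at room temperature with biotinylated H3(1-18)K9me3 peptide (50 nM) in PBS pH 7.4, 0.01% Tween-20, then compound added for 30 min. AlphaScreen streptavidin donor/nickel chelate acceptor beads (10 ug/mL final), 30 min dark, luminescence read.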
An asterisk follows results filed as active; ? = inconclusive; / = no result shown; [ ] = dose if it differs, or a comment. Most compounds without a hit are left out; they make up all but 12% or so of the library. Calls come from the whole dose curve; as a rule, active = well fitted curve in the direction sought with a large enough effect; inconclusive = small, poorly fitted or top-dose-only effect, or another doubt; inactive = no such curve, though single readings can be large; an effect the other way counts as inactive or inconclusive. Potency is the fitted concentration of half-maximal effect.

SMILES | BAZ2B block | PLK1 PBD inh | Sfp inh | JMJD2A Tudor | G9a block | HP1b binding inh
CC1(C)CCC(C)(C)c2cc([S+](=O)([O-])N3CCN([S+](=O)([O-])c4c(F)cccc4F)CC3)ccc21 | / | / | / | -22% | / | /
CCOc1ccc(NC(=O)CN2CCN(CC(=O)Nc3ccc(F)cc3)CC2)cc1 | 1% | -7% | 10% | -10% | 3%[12.7 µM] | 67%
CCc1ccc(N2CC(C(=O)Nc3ccc(S(=O)(=O)N4CCOCC4)cc3)CC2=O)cc1 (stereo not given) | -11% | 0% | / | -10% | 50µM* | 9%
O=C(COC(=O)c1ccc[nH]c1=O)Nc1cc(S(=O)(=O)N2CCCCC2)ccc1Cl | 15% | ? | 6% | 89µM* | -41% | 39%
CCNc1c(N)c(=O)oc2ccccc12 | -2% | 0% | -3% | -14% | 5% | 0%
O=S(=O)(NC(=S)NC1CCCCC1)c1ccccc1 | -36% | -17% | ? | -18% | 25µM* | 19%
C=CCn1c(SCC2CCCCO2)nc2sc(CC)cc2c1=O (stereo not given) | 33% | 27µM* | 8% | -4%[11.4 µM] | 0%[59 µM] | 57%
Cc1ccc(-c2nc3ccccn3c2Nc2ccc3c(c2)OCCO3)o1 | 45µM* | / | / | 50µM* | 13µM* | ?
Cc1csc(SCc2ccc(C(=O)O)cc2)n1 | -34% | 3% | 7% | 5% | 45µM* | 24%
O=C(CSc1ncnc2ccccc12)c1ccco1 | -22% | ? | 20µM* | ? | 13µM* | ?
C=CCNc1nc(C(=O)OCC(=O)c2ccc(OC)cc2OC)cs1 | 7% | -2% | / | -8% | 21% | 22%
COc1ccccc1Cc1nc2ccccc2nc1SCC(=O)Nc1ccccc1C(F)(F)F | 3% | / | / | -12% | 14%[59 µM] | 22%[57 µM]
CCOc1ccc(NC(=O)c2cn(-c3ccc(OCC)cc3)c(=O)c3cc(OC)c(OC)cc23)cc1 | -31% | -8% | 7% | -18%[57.1 µM] | -32% | 29%
CC(=O)Nc1ccc(S(=O)(=O)N2CCN(c3nc4ccccc4n3CC(C)C)CC2)cc1 | -7% | 1% | 2% | -20% | / | 46%
O=C(CSc1nc2scc(-c3ccccc3)c2c(=O)[nH]1)N1CCCCC1 | -27% | -16% | -9% | -9% | 50µM* | 14%
COc1ccc(OCC(=O)Nc2nnc(S(=O)(=O)N3CCCCCC3)s2)cc1 | -8% | -3% | 7% | -10% | -21%[59 µM] | 43%
CN(C)S(=O)(=O)c1ccc(SCC(=O)Nc2ccc3c(c2)OCCO3)nc1 | 13% | -21% | / | -20% | 40µM* | 9%
Cc1ccccc1NCC(=O)N=Nc1c(O)[nH]c2ccc([N+](=O)[O-])cc12 | -6% | -16% | 6% | -21% | ? | 43%
NC(=O)C1(N2CCCCC2)CCN(C(=S)Nc2ccc(S(N)(=O)=O)cc2)CC1 | -12% | 11µM* | 4µM* | -14% | / | 4%
CCN(C(=O)Cc1cccs1)c1nnc(-c2cccnc2)s1 | ? | -3% | -11% | -19% | 2.8µM* | 34%
Clc1ccccc1-c1nn2c(Cn3cnc4ccccc43)nnc2s1 | -8% | 24µM* | 45µM* | -18% | 2.8µM* | ?
c1ccc(COc2ncnc3c2ncn3CCCNCc2cccs2)cc1 | / | 2% | / | / | / | /
C=CCC[C@H](Cc1ccc(F)cc1)C(=O)OC[C@H](Cc1c[nH]c2ccccc12)NC(=O)[C@@H](CC=C)CC(=O)NCCO | / | -3% | / | ? | / | 1%
O=C1NCCCc2c1oc1cc(Br)c(O)c(Br)c21 | -2% | -7% | -13% | -19% | 50µM* | -4%
CCN(CC)C(=O)C1CCCN(C/C=C/c2ccccc2[N+](=O)[O-])C1 (stereo not given) | ? | -2% | -9% | 3.2µM* | 35µM* | ?
SMILES | BAZ2B block | PLK1 PBD inh | Sfp inh | JMJD2A Tudor | G9a block | HP1b binding inh
O=c1[nH]c(/C=C\c2ccc(O)c(Cl)c2)nc(O)c1[N+](=O)[O-] | -22% | 7% | -1% | -6% | 50µM* | 19%
Cc1ccc(S(=O)(=O)N2CCOCC2)cc1C(=O)NC(=S)N1CC(C)OC(C)C1 (stereo not given) | -2% | -11% | -23% | -6% | 32µM* | 22%
COc1cccc(/C=N/Nc2ccnc(=O)[nH]2)c1O | 50µM* | 1% | 15% | ? | 15% | 47%
CCOc1ccc(N(CC)C(=O)COc2cc(=O)n(C)c3ccccc23)cc1 | -22% | -6% | 3% | -8% | -20%[59 µM] | 28%
NS(=O)(=O)c1ccc(CNc2ncnc3sccc23)cc1 | 3% | 2% | 22% | -3% | ? | 28%
Nc1nc(NCc2ccccc2)nc(Nc2cccc(F)c2)c1[N+](=O)[O-] | -4% | -7% | 6% | -18% | 2%[12.7 µM] | 4%
Cc1nc(N)[nH]c(=O)c1CCCNc1ccc([N+](=O)[O-])cc1 | / | 6% | / | -10% | / | 15%[57 µM]
CC[C@H](C)[C@H](NC(=O)[C@H](CCC(=O)O)NC(=O)[C@H](CC(N)=O)NC(=O)[C@@H](N)[C@@H](C)O)C(=O)N[C@H](C(=O)N[C@@H](CCC(=O)O)C(=O)N[C@@H](CCC(=O)O)C(=O)N[C@@H](CCC(N)=O)C(=O)N[C@@H](Cc1ccc(O)cc1)C(=O)N[C@H](C(=O)N1CCC[C@H]1C(=O)N[C@@H](CCC(N)=O)C(=O)N[C@@H](CO)C(=O)N[C@@H](CC(C)C)C(=O)N[C@@H](C)C(=O)N[C@H](C(=O)N[C@@H](CC(C)C)C(=O)N[C@@H](CCC(=O)O)C(=O)N[C@@H](CO)C(=O)N[C@H](C(=O)N[C@@H](Cc1ccccc1)C(=O)N[C@@H](CCC(N)=O)C(=O)N[C@@H](CCC(=O)O)C(=O)N[C@@H](CC(C)C)C(=O)NCC(=O)N[C@@H](CCCCN)C(=O)N[C@@H](CC(C)C)C(=O)N[C@H](C(=O)NCC(=O)N1CCC[C@H]1C(=O)N[C@@H](CC(N)=O)C(=O)N[C@@H](CO)C(=O)N[C@@H](CCC(N)=O)C(=O)O)[C@@H](C)O)C(C)C)[C@@H](C)O)[C@@H](C)O)C(C)C | / | / | -5% | / | / | /
Cc1cc(/C=C2\NC(=O)N(Cc3ccc(Cl)cc3)C2=O)c(C)n1C | -28% | -2% | 0% | -29% | 16µM* | 22%
COc1cccc(NS(=O)(=O)c2ccc(NC(C)=O)cc2)c1 | -4% | 0% | 13% | -3% | -41%[59 µM] | 23%
O=S1(=O)CCN(Cc2ccc(Cl)c(Cl)c2)CC1 | -2% | -4% | 12% | -3% | 2%[12.7 µM] | 16%
CCOc1cc(C(=S)N2CCC(O)CC2)ccc1OS(=O)(=O)c1ccc(Br)cc1 | ? | ? | ? | ? | 8.9µM* | ?
CCOC(=O)c1cc2c(ccn2C)n1CC(=O)N1CCCC(C)C1 (stereo not given) | ? | -4% | 13% | -18% | 15%[59 µM] | -9%
CCOc1ccc(Nc2nc(-c3cccc(Cl)c3)c3c(n2)-c2ccccc2OC3)cc1 | -39% | / | / | ? | 13µM* | -7%
Cc1ccc2nc(NC(=O)CCn3cccc3)sc2c1 | -6% | 3% | 5% | -10% | 3% | 30%
Cc1ccc(CN2CCN(/N=C\C=C\c3ccccc3)CC2)cc1 | 28µM* | -9% | -12% | 40µM* | 35µM* | ?
Cc1cc(C(=O)OCC(=O)Nc2ccc(F)c(F)c2F)c(C)o1 | 2% | ? | 24% | 20µM* | 17% | -11%
CCC(Sc1nc(-c2ccc(F)cc2)nc2c1Cc1c(CO)cnc(C)c1O2)C(=O)Nc1ccc(F)cc1 (stereo not given) | -16% | / | / | -5% | -5%[59 µM] | 13%
